Experimental findings from PubChem BioAssay AID1851 (National Center for Advancing Translational Sciences (NCATS), 2009) are described below.

The structures appear in SMILES notation. Where “and” joins values, the source holds several entries; their conditions need not be identical. Equal entries are not always repeated. About 5,800 (36%) of roughly 16,000 compounds were called active. Another 23% or so got no clear call; they are omitted. Calls come from the whole dose curve; as a rule, active = well fitted curve in the direction sought with a large enough effect; inconclusive = small, poorly fitted or top-dose-only effect, or effect the other way; inactive = no such curve, though single readings can be large or run the other way. Some of the results follow. The source holds several records for some structures; these can differ, active in one and inactive in another.
% is set by controls: 0 for no effect and ±100 for the full control effect.

Chain of Cytochrome P450 2C19 (Homo sapiens) (P33261 whole entry, looked up): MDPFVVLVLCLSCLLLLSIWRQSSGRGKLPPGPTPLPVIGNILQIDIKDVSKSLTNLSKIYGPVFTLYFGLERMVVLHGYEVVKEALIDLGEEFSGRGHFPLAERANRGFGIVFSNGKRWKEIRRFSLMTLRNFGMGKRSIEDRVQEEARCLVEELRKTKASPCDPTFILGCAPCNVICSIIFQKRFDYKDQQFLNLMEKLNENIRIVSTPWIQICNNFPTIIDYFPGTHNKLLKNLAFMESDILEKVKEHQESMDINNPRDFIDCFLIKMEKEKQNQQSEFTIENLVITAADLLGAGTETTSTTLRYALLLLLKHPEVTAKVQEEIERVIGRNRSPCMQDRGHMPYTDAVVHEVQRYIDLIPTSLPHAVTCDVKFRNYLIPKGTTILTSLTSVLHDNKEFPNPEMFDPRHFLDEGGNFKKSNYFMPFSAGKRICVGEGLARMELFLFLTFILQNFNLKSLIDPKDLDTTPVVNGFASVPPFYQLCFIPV

This assay has as its target Cytochrome P450 2C19 (Homo sapiens) (UniProt P33261). The experiment in a line: Cytochrome panel assay with activity outcomes. The settings on record: recombinant CYP, pro-luciferin dealkylation, luminescence, p450-cyp2c19; series mostly up to 57.1 µM; activity, negative = inhibition: at the top concentration.
As a reminder, the AC50 is the concentration giving half of the maximal activity seen. As to `COc1ccccc1-c1cncnc1NCc1cccnc1`, the AC50 was 3.16 µM (active). The same measure, in the same setting: with `C[C@@H](C(=O)NCCc1c[nH]c2ccccc12)[C@H]1C[C@]1(C)[C@H](NC(=O)OCc1ccccc1)c1ccccc1` the figure was 2.51 µM (active); with `COC(=O)CSc1nc(C)cc(C(F)(F)F)c1C#N`, 25.1 µM (active); with `CCn1c(=N)c(S(=O)(=O)c2ccc(F)cc2)cc2c(=O)n3ccccc3nc21`, 8.91 µM (active). On the same count and under the same terms, then `CC(=O)CSc1nnc(Cc2ccc([N+](=O)[O-])cc2)o1`, with 7.08 µM (active). For `O=S1(=O)OC(c2ccc(O)cc2)(c2ccc(O)cc2)c2ccccc21`, the activity, negative = inhibition is 28.4% [at 11.4 µM] (inactive). As for `Cc1cccc(C)c1NC(=O)[C@H](C)N`, the activity, negative = inhibition is 11.1% [at 25.6 µM] (inactive).

As for `CC(=O)[C@@]1(O)CC[C@H]2[C@H]3C[C@@H](C)C4=CC(=O)C=C[C@]4(C)[C@@]3(F)[C@@H](O)C[C@]21C`, the “activity, negative = inhibition” value was -14.6% [at 25.6 µM] (inactive).

Consider `Cc1ccnc(NCn2nnc3ccccc32)c1`, for which the AC50 was 15.8 µM (active). As for `Cc1sc2ccccc2[n+]1CCC(C)S(=O)(=O)[O-]` (stereo not given), the “activity, negative = inhibition” value is -14.6% (inactive). Take `CCc1sc(N(C(=O)Cc2ccccc2)c2cccc(F)c2)nc1-c1ccc(C)cc1`: the AC50 is 2.82 µM (active). On the same count and under the same terms, with `Cc1ccc(C)c(S(=O)(=O)NCc2ccc(C(=O)N3CCC(Cc4ccccc4)CC3)cc2)c1` the figure was 4.47 µM (active); with `CC1=CC=CN2CC(O)CN=C12` (stereo not given), “inactive”; with `COc1cccc(-c2cc(C(F)(F)F)n3ncc(S(=O)(=O)c4ccccc4)c3n2)c1`, “inactive”. As to `CCOc1ccc(N2C(=O)/C(=C/c3cc(OC)c(OC)c(OC)c3)N(CC(=O)OC)C2=S)cc1`, the half-maximal activity concentration (AC50) was 3.55 µM (active). As for `CCOc1c(OC(C)=O)ccc(/C=C2\N=C(SCC)SC2=O)c1[N+](=O)[O-]`, the AC50 was 2.82 µM (active). Take `C[C@@H](N=C(N)N)C(=O)O`: the “activity, negative = inhibition” value is 36.5% [at 11.4 µM] (inactive). As to `COCCn1c(=O)c(-c2cc(F)cc(F)c2)nc2cnc(N3CCNCC3)nc21`, the AC50 entry was “inactive”. `CCN1C(=O)/C(=C2\SC(N3CCCCC3)=NC2=O)c2ccccc21`: the AC50 was 14.1 µM (active). `CC(=O)O[C@]1(C)N=NC2(CCCCC2)O1`: the activity, negative = inhibition was 5.37% [at 11.4 µM] (inactive). Consider `COn1c(SCc2cccc(Cl)c2)nc2ccccc2c1=O`, for which the AC50 was 2.24 µM (active). As to `CCc1c(C)nc2ccc(Br)cc2c1Cl`, the AC50 is 3.55 µM (active). On to `NCCNc1ncnc2ccc(Cl)cc12`, for which the activity, negative = inhibition was -2.27% [at 11.4 µM] (inactive). Still for that read-out and setting: with `COc1ccc(NC(=O)C2(c3ccc(NC(=O)c4ccc(C)cc4)cc3)CCCC2)cc1` the figure was 23.1% (inactive). With `CCN1C(=O)[C@H]2[C@H]3[C@H](O)[C@H](O)C/C(=N/OCC(C)C)[C@@H]3CC[C@@H]2C1=O`, the activity, negative = inhibition is -7.39% [at 11.4 µM] (inactive).

In the case of `O=C(N/N=C/C=C/c1ccccc1)c1cc2c(ccc3ccccc32)o1`, the “activity, negative = inhibition” value is 28.5% (inactive).

Turning to `CO[C@H]1COC(=O)C/C=C\[C@@H](C)COC(=O)[C@@H](C)NC(=O)C/C=C\[C@@H]1C`, the activity, negative = inhibition is 16.7% [at 11.4 µM] (inactive).

In the case of `Cc1cc(N2CCOCC2)nc(SCc2ccc(Cl)cc2Cl)n1`, the AC50 is 2.24 µM (active). The same measure, in the same setting: then `Cc1ccc(S(=O)(=O)O[C@H]2C[C@@H](C(C)(C)C)CC[C@@H]2c2ccccc2)cc1`, with 3.16 µM (active); and `CCC(Sc1nc(=O)cc(N)n1CCc1ccccc1)C(=O)Nc1ccccc1C#N` (stereo not given), with 11.2 µM (active). In the case of `O=[N+]([O-])c1ccc(N2CCCC2)cc1N1CCCC1`, the AC50 is 4.47 µM (active). For the molecule `C(=C1/CCCC2=C1Nc1ncnn1C2c1ccccc1)/c1ccccc1` (stereo not given), the “activity, negative = inhibition” value was -28.3% (inactive). Regarding `CN(C)CCC[C@@]1(c2ccc(F)cc2)OCc2cc(C#N)ccc21`, the AC50 entry was “inactive and 3.16 µM (active)”. The same measure, in the same setting: then `Cc1ccc(-c2noc(CN3CCN(C(c4ccccc4)c4ccccc4)CC3)n2)cc1`, with 17.8 µM (active).

On to `CSc1ccccc1N1CCN(C(=O)Nc2ccc3c(c2)NC(=O)CO3)CC1`, for which the AC50 is 7.94 µM (active). For `COCCn1c(=O)c(CCc2ccccc2)nc2cnc(OC)nc21`, the AC50 is 0.794 µM (active). Consider `Cc1cc(/C=N\NC(=O)c2cccs2)c(C)n1-c1ccc2ncccc2c1`, for which the “activity, negative = inhibition” value was -70.7% (inactive). Take `CC(C)Cn1cnc2c(SCc3ccc(Cl)cc3Cl)nc(N)nc21`: the AC50 is 2 µM (active).

Turning to `Cc1cnc(CNc2ncnc3ccc(-c4cccc(C#N)c4)cc23)cn1`, the “activity, negative = inhibition” value was -9.68% (inactive). For the molecule `O=C(Nc1ccccc1C(=O)NCCc1ccccc1)c1ccco1`, the AC50 is 8.91 µM (active). As to `COCCNc1cc(-c2c(C)noc2C)ncn1`, the “activity, negative = inhibition” value was -0.798% (inactive). Regarding `O=S1(=O)C=C(N2CCOCC2)c2ccccc21`, the “activity, negative = inhibition” value is -30.9% (inactive). The same measure, in the same setting: then `O=C(CNCCO)N1CCc2ccccc21`, with -20.5% (inactive). As to `COc1cc(O)oc1C=Nc1ccc(Cl)cc1`, the AC50 is 6.31 µM (active). Regarding `COC(=O)N1CCC2(CCN(Cc3ccccc3OC)CC2)CC1`, the “activity, negative = inhibition” value is -39% (inactive). For the molecule `COc1cccc(Nc2nc(-c3ccc(O)cc3)cs2)c1`, the AC50 was 2.51 µM (active). `NS(=O)(=O)c1cccc2c1c([N+](=O)[O-])cc1nc(O)c(O)nc12`: the “activity, negative = inhibition” value was -26.9% (inactive). On the same count and under the same terms, then `CCN1C(=O)C=CC1=O`, with -21.9% (inactive); and `CC(=O)NS(=O)(=O)c1ccc(NC(=O)NC2CCCCC2)cc1`, with -8.77% (inactive). Take `CCC1(C)Nc2ccccc2C(=O)N1O` (stereo not given): the “activity, negative = inhibition” value was 12.7% (inactive).
